FBW7 activator: FBW7 E3 ligase activators, primary screen, biochemical, AlphaScreen, human. F-box/WD repeat-containing protein 7 (Homo sapiens), Q969H0. AlphaScreen FBW7–phospho-cyclin E peptide binding, activator screen. normalized activity (activation), % at 26.1 µM. 650,000 tested, 0.13% active. AID 1259310, 2017; in the data active = normalized activity above about 1.9%;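 also: purified mutant Fbw7 with reduced substrate affinity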
Target sequence (Q969H0 whole entry, looked up): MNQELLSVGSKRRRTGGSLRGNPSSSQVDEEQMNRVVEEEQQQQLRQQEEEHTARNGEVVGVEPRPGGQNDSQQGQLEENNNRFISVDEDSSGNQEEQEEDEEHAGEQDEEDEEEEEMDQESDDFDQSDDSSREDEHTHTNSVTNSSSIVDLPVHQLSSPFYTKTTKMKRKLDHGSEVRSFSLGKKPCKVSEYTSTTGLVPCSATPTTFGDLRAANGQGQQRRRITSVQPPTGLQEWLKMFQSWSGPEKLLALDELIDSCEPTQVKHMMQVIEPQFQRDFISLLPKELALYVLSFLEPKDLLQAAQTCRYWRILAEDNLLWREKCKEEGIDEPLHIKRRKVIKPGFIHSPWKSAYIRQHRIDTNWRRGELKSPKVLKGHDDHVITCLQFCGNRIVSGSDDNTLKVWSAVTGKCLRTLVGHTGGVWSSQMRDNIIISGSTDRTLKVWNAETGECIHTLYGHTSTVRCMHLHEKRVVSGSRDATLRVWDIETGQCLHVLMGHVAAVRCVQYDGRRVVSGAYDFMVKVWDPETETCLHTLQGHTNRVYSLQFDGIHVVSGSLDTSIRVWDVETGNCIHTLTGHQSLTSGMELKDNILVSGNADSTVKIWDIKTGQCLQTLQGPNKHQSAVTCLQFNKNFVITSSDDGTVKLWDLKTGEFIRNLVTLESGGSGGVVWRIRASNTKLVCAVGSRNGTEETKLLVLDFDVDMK
MITF primary: MITF inhibitors, primary screen, biochemical, AlphaScreen, human | inhibition, % at 2.6 µM | Microphthalmia-associated transcription factor (Homo sapiens), O75030 | 650,000 tested, 0.91% active | AlphaScreen MITF homodimerization, bead proximity signal; in the data active = inhibition above about 50%;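 also: 0% = vehicle wells with protein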
GPR151 activ: activators of human GPR151, primary screen, cell-based, PathHunter beta-arrestin, luminescence. AID 1508602, 2020. 650,000 tested, 1% active. G-protein coupled receptor 151 (Homo sapiens), Q8TDV0. activation, % at 11.2 µM. PathHunter beta-arrestin GPR151 cells; in the data active = activation above about 4.9%;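 also: 0% = median of compound wells and 100% = cells with positive control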
TEAD-YAP block: TEAD-YAP interaction inhibition, primary screen, TEAD-YAP interaction inhibitor project, luminescence, HEK-TIYL cells; TEAD-Gal4/YAP UAS-luciferase luminescence; inhibition, % at 9.12 µM; 640,000 tested, 1.4% active; in the data active = inhibition above about 32%;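 also: 0% = median of test compound wells and 100% = reference inhibitor wells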
Starred values were filed as active, the others as inactive. Rows were chosen to be rich in hits. Some 3.5% of all compounds tested hit in one or more screens of this group.

Screening COc1ccc(CCNc2nc(NC3CCC(O)CC3)nc3c2ncn3-c2ccccc2)cc1 (stereo unspecified) returned FBW7 activator 0, MITF primary 8, GPR151 activ 1 and TEAD-YAP block 48*.
CCc1nc2sc(C(=O)c3ccc4c(c3)OCO4)c(N)c2cc1C was read as FBW7 activator 1, MITF primary -5, GPR151 activ 0 and TEAD-YAP block 40*.
For CCCC(CCC(=O)Nc1ccccc1Cl)C(=O)O (stereo unspecified) the results were FBW7 activator 0, MITF primary 6, GPR151 activ 0 and TEAD-YAP block -2.
For CN(C)S(=O)(=O)c1ccc(C(=O)NC(=S)Nc2ccc(-c3nc4ccccc4[nH]3)cc2)cc1 the results were FBW7 activator 3.9*, MITF primary -17, GPR151 activ -2 and TEAD-YAP block -28.
Screening Cc1cc2c(cc1C)C(c1ccccc1OC(C)C)CC(=O)N2 (stereo unspecified) returned FBW7 activator 0, MITF primary 7, GPR151 activ 2 and TEAD-YAP block 55*.
CC(C)(C)NC(=O)[C@@H]1CCCN1C(=O)OC(C)(C)C was read as FBW7 activator 0, MITF primary 3, GPR151 activ 1 and TEAD-YAP block -8.
Screening CC(=O)N[C@@H](CC(C)C)C(=O)N1CCOc2ccc(CN3CCN(C(C)=O)CC3)cc2C1 returned FBW7 activator 0, MITF primary 9, GPR151 activ 2 and TEAD-YAP block -2.
`Cc1cc2ncn(CCC(=O)NC3CCCC3)c2cc1C` gave FBW7 activator 0, MITF primary -3, GPR151 activ 0 and TEAD-YAP block -1.
`CC(=O)c1ccc(-c2ccc(NCCc3ccccn3)nc2)s1` gave FBW7 activator 0, MITF primary -2, GPR151 activ 2 and TEAD-YAP block -62.
`COCCNc1ccc2ncc(-c3cccs3)n2n1` gave FBW7 activator 0, MITF primary -17, GPR151 activ -1 and TEAD-YAP block 37*.
CSc1ccccc1C(=O)Nc1nc2c(s1)CC(C)CC2 (stereo unspecified) was read as FBW7 activator 0, MITF primary 0, GPR151 activ 0 and TEAD-YAP block -50.
CN1C(=O)CC(c2cn(Cc3ccccc3)c3ccccc23)C1=O (stereo unspecified) was read as FBW7 activator 0, MITF primary -2, GPR151 activ 2 and TEAD-YAP block -7.
For O=[N+]([O-])c1cccc(S(=O)(=O)NCCc2cn3ccsc3n2)c1 the results were FBW7 activator 6.2*, MITF primary 8, GPR151 activ 1 and TEAD-YAP block -4.
COc1cc(/C=N/n2cnnc2)ccc1OCc1cccc(C(=O)O)c1 was read as FBW7 activator 0, MITF primary 37, GPR151 activ -7 and TEAD-YAP block 78*.
CCOCCCNC(=O)c1ccc2c(c1)N=C(C)c1cc(C)ccc1S2 was read as FBW7 activator 0, MITF primary 3, GPR151 activ 0 and TEAD-YAP block 68*.
`CCCn1cc(NC(=O)c2cc(-c3ccccc3OCc3ccccc3)no2)cn1` gave FBW7 activator 0, MITF primary 13, GPR151 activ 2 and TEAD-YAP block 43*.
`COc1ccc(-c2nc(NCc3cccnc3)c3ncn(CCN4CCCC4=O)c3n2)cn1` gave FBW7 activator 0, MITF primary 30, GPR151 activ 0 and TEAD-YAP block 5.
`COc1ccc(C(=O)/C=C/c2cccc(F)c2)cc1` gave FBW7 activator -1, MITF primary -3, GPR151 activ 1 and TEAD-YAP block -46.
Screening CCOc1ccc(S(=O)(=O)NC2CC2)cc1 returned FBW7 activator 0, MITF primary 7, GPR151 activ 3 and TEAD-YAP block 5.
For CCC(C)Nc1c(-c2ccccc2)c(=O)c1=O (stereo unspecified) the results were FBW7 activator 0, MITF primary 9, GPR151 activ 1 and TEAD-YAP block 9.
For O=C(CCNC(=O)Oc1ccccc1)NC1CCCCC1 the results were FBW7 activator 1.9*, MITF primary 7, GPR151 activ -1 and TEAD-YAP block 6.
COc1ccc(CCNC(=O)CCCn2c(SCC(=O)NCCc3ccccc3)nc3cc4c(cc3c2=O)OCO4)cc1OC was read as FBW7 activator 0, MITF primary -6, GPR151 activ -1 and TEAD-YAP block 0.
Screening COC(=O)C1=CN(Cc2ccccc2)C=C(C(=O)OC)C1c1ccc(Cl)c(Cl)c1 returned FBW7 activator 1, MITF primary -29, GPR151 activ 2 and TEAD-YAP block -5.
CCOC(=O)C1=CN(C(C)C)C=C(C(=O)OCC)C1c1cccc(OC)c1 was read as FBW7 activator 8.5*, MITF primary -42, GPR151 activ 1 and TEAD-YAP block -2.
Screening CCOC(=O)N1CCN(Cc2cc(Cl)c3cccnc3c2O)CC1 returned FBW7 activator -1, MITF primary 50, GPR151 activ 0 and TEAD-YAP block 76*.
`Cc1nc2ccccn2c1C(=O)N/N=C/c1c(O)ccc2ccccc12` gave FBW7 activator -1, MITF primary 30, GPR151 activ -1 and TEAD-YAP block 71*.
COc1cccc(/C=N/NC(=O)c2nnn(-c3nonc3N)c2-c2ccccc2)c1O was read as FBW7 activator 0, MITF primary 18, GPR151 activ -1 and TEAD-YAP block 15.
For CCC(=O)Nc1c2c(nn1-c1cccc(Cl)c1)CS(=O)C2 (stereo unspecified) the results were FBW7 activator 0, MITF primary -15, GPR151 activ 2 and TEAD-YAP block 8.
For COc1cc(CN2CCN(c3ccc(F)cc3)CC2)cc(OC)c1OC the results were FBW7 activator 0, MITF primary 24, GPR151 activ 0 and TEAD-YAP block 7.
For CNC(=O)C(NC(=O)c1ccccc1)=C1CCCCC1 the results were FBW7 activator 0, MITF primary -3, GPR151 activ -1 and TEAD-YAP block 43*.
For CCOC(=O)c1sc(N2C(=O)C(=O)/C(=C(/O)c3ccc(OCC)c(C)c3)C2c2ccc(C)cc2)nc1C (stereo unspecified) the results were FBW7 activator 0, MITF primary 2, GPR151 activ 1 and TEAD-YAP block 8.
For CC(C)(C)c1ccccc1OCCCCN1CCOCC1 the results were FBW7 activator 0, MITF primary -13, GPR151 activ 2 and TEAD-YAP block 9.
For O=C(CCCC(=O)Nc1cccc(Br)c1)N/N=C/c1ccc(Cl)cc1 the results were FBW7 activator 0, MITF primary 4, GPR151 activ 0 and TEAD-YAP block -8.
Screening CN(C)/C=C/C=C1\CCC/C(=C\N(C)C)C1=O returned FBW7 activator -1, MITF primary 52*, GPR151 activ 0 and TEAD-YAP block -14.
Screening CCc1c(C)sc(NC(=O)COc2ccc(Cl)cc2)c1C#N returned FBW7 activator 0, MITF primary -23, GPR151 activ 2 and TEAD-YAP block -21.
